# Experimental data reported in the supplement of paper PMC8728848.
# Shown is part of a subset that was picked to be rich in the strongest signals.
# B1: ACA (Amaranthus caudatus) (protein)
# chain: MAGLPVIMCLKSNNNQKYLRYQSDNIQQYGLLQFSADKILDPLAQFEVEPSKTYDGLVHIKSRYTNKYLVRWSPNHYWITASANEPDENKSNWACTLFKPLYVEEGNMKKVRLLHVQLGHYTQNYTVGGSFVSYLFAESSQIDTGSKDVFHVIDWKSIFQFPKRYVTFKGNNGKYLGVITINQLPCLQFGYDNLNDPKVAHEMFVTSNGTICIKSTYMNKFWRLSTDDWILVDGNDPRETNEAAALFRSDVHDFNVISLLNMQKTWFIKRFTSGKPGFINCMNAATQNVDETAILEIIELGSNN
# Experiments:
# Test in all cases: glycan array binding signal (z-score within array); higher = stronger binding
# Details in all cases: glycan notation: IUPAC condensed, linker removed
# [1] = molecular target: Fuc(a1-2)[GalNAc(a1-3)]Gal(b1-4)GlcNAc(b1-6)GalNAc
# Procedure, shortened: (§1)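 The binding signal is a Z-score computed within each array. Data were drawn from 3228 arrays in the Consortium for Functional Glycomics database, restricted to those with a known protein sequence. Scores were averaged over arrays of the same protein sequence at different concentrations or buffers, and over linkers, and negative values can be taken as non-binding.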
# Fuc(a1-3)GlcNAc = molecular target: Fuc(a1-3)GlcNAc
# Procedure, shortened: as §1
# [2] = molecular target: Fuc(a1-3)[Gal(b1-4)]Glc6S
# Procedure, shortened: as §1
# [3] = molecular target: Gal(a1-3)Gal(b1-3)GlcNAc(b1-3)GalNAc
# Procedure, shortened: as §1
# [4] = molecular target: Gal(a1-3)Gal(b1-4)GlcNAc(b1-6)GalNAc
# Procedure, shortened: as §1
# [5] = molecular target: Gal(a1-3)Gal(b1-4)[Fuc(a1-3)]GlcNAc(b1-2)Man(a1-3)[Gal(a1-3)Gal(b1-4)[Fuc(a1-3)]GlcNAc(b1-2)Man(a1-6)]Man(b1-4)GlcNAc(b1-4)GlcNAc
# Procedure, shortened: as §1
# Gal(a1-3)GalNAc = molecular target: Gal(a1-3)GalNAc
# Procedure, shortened: as §1
# Gal(b1-3)Gal(b1-4)GlcNAc = molecular target: Gal(b1-3)Gal(b1-4)GlcNAc
# Procedure, shortened: as §1
# [6] = molecular target: Gal(b1-3)GalNAc(a1-3)[Fuc(a1-2)]Gal(b1-4)Glc
# Procedure, shortened: as §1
# [7] = molecular target: Gal(b1-3)GlcNAc(b1-2)[Gal(b1-3)GlcNAc(b1-6)]Man(a1-6)[Gal(b1-3)GlcNAc(b1-2)Man(a1-3)]Man(b1-4)GlcNAc(b1-4)GlcNAc
# Procedure, shortened: as §1
# [8] = molecular target: Gal(b1-3)GlcNAc(b1-3)GalNAc
# Procedure, shortened: as §1
# [9] = molecular target: Gal(b1-4)GalNAc(a1-3)[Fuc(a1-2)]Gal(b1-4)GlcNAc
# Procedure, shortened: as §1
# Gal(b1-4)GlcNAc(b1-2)Man = molecular target: Gal(b1-4)GlcNAc(b1-2)Man
# Procedure, shortened: as §1
# [10] = molecular target: Gal(b1-4)GlcNAc(b1-2)Man(a1-3)[Gal(b1-4)GlcNAc(b1-2)Man(a1-6)]Man(b1-4)GlcNAc(b1-4)[Fuc(a1-6)]GlcNAc
# Procedure, shortened: as §1
# [11] = molecular target: Gal(b1-4)GlcNAc(b1-2)Man(a1-6)Man(b1-4)GlcNAc(b1-4)GlcNAc
# Procedure, shortened: as §1
# [12] = molecular target: Gal(b1-4)GlcNAc(b1-3)Gal(b1-4)Glc
# Procedure, shortened: as §1
# [13] = molecular target: Gal(b1-4)GlcNAc(b1-3)Gal(b1-4)GlcNAc(b1-2)Man(a1-3)[Gal(b1-4)GlcNAc(b1-3)Gal(b1-4)GlcNAc(b1-2)Man(a1-6)]Man(b1-4)GlcNAc(b1-4)GlcNAc
# Procedure, shortened: as §1
# [14] = molecular target: Gal(b1-4)GlcNAc(b1-3)Gal(b1-4)GlcNAc(b1-2)Man(a1-3)[Gal(b1-4)GlcNAc(b1-3)Gal(b1-4)GlcNAc(b1-2)Man(a1-6)]Man(b1-4)GlcNAc(b1-4)[Fuc(a1-6)]GlcNAc
# Procedure, shortened: as §1
# [15] = molecular target: Gal(b1-4)GlcNAc(b1-3)Gal(b1-4)GlcNAc(b1-3)Gal(b1-4)GlcNAc(b1-2)Man(a1-3)[Gal(b1-4)GlcNAc(b1-3)Gal(b1-4)GlcNAc(b1-3)Gal(b1-4)GlcNAc(b1-2)Man(a1-6)]Man(b1-4)GlcNAc(b1-4)GlcNAc
# Procedure, shortened: as §1
# [16] = molecular target: Gal(b1-4)GlcNAc(b1-3)Gal(b1-4)GlcNAc(b1-3)[Gal(b1-4)GlcNAc(b1-3)Gal(b1-4)GlcNAc(b1-6)]GalNAc
# Procedure, shortened: as §1
# [17] = molecular target: Gal(b1-4)GlcNAc(b1-3)Gal(b1-4)GlcNAc(b1-6)[Gal(b1-3)]GalNAc
# Procedure, shortened: as §1
# [18] = molecular target: Gal(b1-4)GlcNAc(b1-3)[Fuc(a1-3)GlcNAc(b1-6)]Gal(b1-4)Glc
# Procedure, shortened: as §1
# Gal6S(b1-3)GlcNAc = molecular target: Gal6S(b1-3)GlcNAc
# Procedure, shortened: as §1
# Glc(a1-4)Glc = molecular target: Glc(a1-4)Glc
# Procedure, shortened: as §1
# [19] = molecular target: GlcA3S(b1-3)Gal(b1-4)GlcNAc(b1-2)Man
# Procedure, shortened: as §1
# [20] = molecular target: GlcNAc(b1-3)Gal(b1-4)GlcNAc(b1-3)Gal(b1-4)GlcNAc(b1-2)Man(a1-3)[GlcNAc(b1-3)Gal(b1-4)GlcNAc(b1-3)Gal(b1-4)GlcNAc(b1-2)Man(a1-6)]Man(b1-4)GlcNAc(b1-4)GlcNAc
# Procedure, shortened: as §1
# [21] = molecular target: GlcNAc(b1-3)Gal(b1-4)GlcNAc(b1-3)Gal(b1-4)GlcNAc(b1-3)Gal(b1-4)GlcNAc(b1-2)[GlcNAc(b1-3)Gal(b1-4)GlcNAc(b1-3)Gal(b1-4)GlcNAc(b1-3)Gal(b1-4)GlcNAc(b1-6)]Man(a1-6)[GlcNAc(b1-3)Gal(b1-4)GlcNAc(b1-3)Gal(b1-4)GlcNAc(b1-3)Gal(b1-4)GlcNAc(b1-2)Man(a1-3)]Man(b1-4)GlcNAc(b1-4)[Fuc(a1-6)]GlcNAc
# Procedure, shortened: as §1
# Kdn(a2-3)Gal(b1-4)Glc = molecular target: Kdn(a2-3)Gal(b1-4)Glc
# Procedure, shortened: as §1
# [22] = molecular target: Man(a1-3)[Man(a1-6)]Man(a1-6)[Man(a1-2)Man(a1-3)]Man(b1-4)GlcNAc(b1-4)GlcNAc
# Procedure, shortened: as §1
# [23] = molecular target: Neu5Ac(a2-3)Gal(b1-3)GlcNAc(b1-2)Man(a1-3)[GlcNAc(b1-4)][Neu5Ac(a2-3)Gal(b1-3)GlcNAc(b1-2)Man(a1-6)]Man(b1-4)GlcNAc(b1-4)GlcNAc
# Procedure, shortened: as §1
# [24] = molecular target: Neu5Ac(a2-3)Gal(b1-3)[GlcNAc(b1-6)]GalNAc
# Procedure, shortened: as §1
# [25] = molecular target: Neu5Ac(a2-3)Gal(b1-4)GlcNAc(b1-2)Man(a1-3)[Neu5Ac(a2-6)Gal(b1-4)GlcNAc(b1-2)Man(a1-6)]Man(b1-4)GlcNAc(b1-4)GlcNAc
# Procedure, shortened: as §1
# [26] = molecular target: Neu5Ac(a2-3)Gal(b1-4)GlcNAc(b1-3)Gal(b1-4)GlcNAc(b1-2)Man(a1-3)[Neu5Ac(a2-3)Gal(b1-4)GlcNAc(b1-3)Gal(b1-4)GlcNAc(b1-2)Man(a1-6)]Man(b1-4)GlcNAc(b1-4)GlcNAc
# Procedure, shortened: as §1
# [27] = molecular target: Neu5Ac(a2-3)Gal(b1-4)GlcNAc(b1-3)Gal(b1-4)GlcNAc(b1-3)Gal(b1-4)GlcNAc(b1-2)Man(a1-3)[Neu5Ac(a2-3)Gal(b1-4)GlcNAc(b1-3)Gal(b1-4)GlcNAc(b1-3)Gal(b1-4)GlcNAc(b1-2)Man(a1-6)]GalNAc
# Procedure, shortened: as §1
# [28] = molecular target: Neu5Ac(a2-3)Gal(b1-4)GlcNAc(b1-3)[Neu5Ac(a2-3)Gal(b1-4)GlcNAc(b1-6)]GalNAc
# Procedure, shortened: as §1
# [29] = molecular target: Neu5Ac(a2-3)Gal(b1-4)GlcNAc(b1-6)[Gal(b1-3)]GalNAc
# Procedure, shortened: as §1
# [30] = molecular target: Neu5Ac(a2-3)Gal(b1-4)GlcNAc6S
# Procedure, shortened: as §1
# [31] = molecular target: Neu5Ac(a2-3)[GalNAc(b1-4)]Gal(b1-4)GlcNAc
# Procedure, shortened: as §1
# [32] = molecular target: Neu5Ac(a2-6)Gal(b1-4)GlcNAc(b1-3)Gal(b1-4)GlcNAc(b1-3)Gal(b1-4)GlcNAc(b1-2)Man(a1-3)[Neu5Ac(a2-6)Gal(b1-4)GlcNAc(b1-3)Gal(b1-4)GlcNAc(b1-3)Gal(b1-4)GlcNAc(b1-2)Man(a1-6)]GalNAc
# Procedure, shortened: as §1
# [33] = molecular target: Neu5Ac(a2-6)Gal(b1-4)GlcNAc(b1-3)Gal(b1-4)GlcNAc(b1-3)[Neu5Ac(a2-6)Gal(b1-4)GlcNAc(b1-3)Gal(b1-4)GlcNAc(b1-6)]GalNAc
# Procedure, shortened: as §1
# [34] = molecular target: Neu5Ac(a2-6)Gal(b1-4)GlcNAc(b1-3)Gal(b1-4)[Fuc(a1-3)]GlcNAc(b1-3)Gal(b1-4)[Fuc(a1-3)]GlcNAc
# Procedure, shortened: as §1
# [35] = molecular target: Neu5Ac(a2-8)Neu5Ac(a2-3)Gal(b1-4)Glc
# Procedure, shortened: as §1
# [36] = molecular target: Neu5Gc(a2-3)Gal(b1-4)GlcNAc(b1-3)Gal(b1-4)GlcNAc(b1-2)Man(a1-3)[Neu5Gc(a2-3)Gal(b1-4)GlcNAc(b1-3)Gal(b1-4)GlcNAc(b1-2)Man(a1-6)]Man(b1-4)GlcNAc(b1-4)GlcNAc
# Procedure, shortened: as §1
# [37] = molecular target: Neu5Gc(a2-3)Gal(b1-4)[Fuc(a1-3)]GlcNAc
# Procedure, shortened: as §1
# [38] = molecular target: Neu5Gc(a2-6)Gal(b1-4)GlcNAc
# Procedure, shortened: as §1
binder,measurement,setting,value
B1,glycan array binding signal (z-score),[1],-0.116
same,glycan array binding signal (z-score),Fuc(a1-3)GlcNAc,-0.103
same,glycan array binding signal (z-score),[2],0.058
same,glycan array binding signal (z-score),[3],-0.395
same,glycan array binding signal (z-score),[4],-0.246
same,glycan array binding signal (z-score),[5],-0.878
same,glycan array binding signal (z-score),Gal(a1-3)GalNAc,0.156
same,glycan array binding signal (z-score),Gal(b1-3)Gal(b1-4)GlcNAc,0.13
same,glycan array binding signal (z-score),[6],-0.399
same,glycan array binding signal (z-score),[7],-0.184
same,glycan array binding signal (z-score),[8],0.052
same,glycan array binding signal (z-score),[9],-0.471
same,glycan array binding signal (z-score),Gal(b1-4)GlcNAc(b1-2)Man,-0.376
same,glycan array binding signal (z-score),[10],0.193
same,glycan array binding signal (z-score),[11],-0.378
same,glycan array binding signal (z-score),[12],-0.12
same,glycan array binding signal (z-score),[13],4.74
same,glycan array binding signal (z-score),[14],3.63
same,glycan array binding signal (z-score),[15],5.84
same,glycan array binding signal (z-score),[16],5.24
same,glycan array binding signal (z-score),[17],3.84
same,glycan array binding signal (z-score),[18],0.71
same,glycan array binding signal (z-score),Gal6S(b1-3)GlcNAc,-0.469
same,glycan array binding signal (z-score),Glc(a1-4)Glc,0.351
same,glycan array binding signal (z-score),[19],-0.456
same,glycan array binding signal (z-score),[20],3.43
same,glycan array binding signal (z-score),[21],0.586
same,glycan array binding signal (z-score),Kdn(a2-3)Gal(b1-4)Glc,-0.204
same,glycan array binding signal (z-score),[22],6.44
same,glycan array binding signal (z-score),[23],-0.413
same,glycan array binding signal (z-score),[24],-0.266
same,glycan array binding signal (z-score),[25],-0.42
same,glycan array binding signal (z-score),[26],3.13
same,glycan array binding signal (z-score),[27],9.87
same,glycan array binding signal (z-score),[28],0.132
same,glycan array binding signal (z-score),[29],0.029
same,glycan array binding signal (z-score),[30],-0.219
same,glycan array binding signal (z-score),[31],-0.069
same,glycan array binding signal (z-score),[32],3.17
same,glycan array binding signal (z-score),[33],4.69
same,glycan array binding signal (z-score),[34],0.326
same,glycan array binding signal (z-score),[35],-0.424
same,glycan array binding signal (z-score),[36],1.25
same,glycan array binding signal (z-score),[37],-0.167
same,glycan array binding signal (z-score),[38],-0.372
